Only a sample is shown.
aSyn UTR act: Activators working through SNCA 5'UTR binding (MLPCN); 7.1% of 300,000 active; AID 1814; alpha-synuclein 5'UTR reporter, activators screen; activity score, % (tested at 7.5 µM), hits read low; in the data active means activity score below about -60%
Numbers without * were called inactive.

SMILES	aSyn UTR act
O=[N+]([O-])c1ccc2oc(-c3ccccc3)nc2c1	-236*
O=C(NNc1c2ccccc2nc2ccccc12)c1ccc(Cl)cc1	-80*
Cc1cc(C)c2c(N)c(C(=O)Nc3cccc(C)c3C)sc2n1	-268*
COCCNC(=O)c1ccc2c3n(nc2c1)-c1ccc(Cl)cc1CO3	-164*
O=C(c1ccc(-c2ccccc2)cc1)N1CCN(c2ccccc2)CC1	-70*
CCCNc1ccc(C(=O)OCC)cc1[N+](=O)[O-]	-83*
O=C(N/N=C/C(Br)=C/c1ccccc1)c1ccccc1F	-201*
CCOC(=O)N/C(N)=N/c1nc2ccccc2s1	-116*
Cc1cc(/C=N/Nc2nc(N)ncc2[N+](=O)[O-])c(C)n1-c1ccccc1F	73
CN1CCC(=NNc2ncnc3sc4c(c23)CCCC4)CC1	-82*
CCc1ccc(NC(=O)N2CCC(c3ccccc3)C2)cc1 (stereo not given)	-172*
CC1CN(C(=O)c2cccc(COc3ccc(Br)cc3)c2)CC(C)O1 (stereo not given)	-104*
O=C(Nc1nccs1)c1ccc(Br)s1	-153*
CSCc1ccc(C(=O)NCCSc2ccc(Br)cc2)cc1	-96*
COc1ccc(CNC(=O)C2COc3ccccc3O2)c(OC)c1 (stereo not given)	-76*
O=C(NC1CCCCC1)c1cc(-c2ccccc2O)on1	-145*
CN1CCCC1CCNc1ccc2c(=O)c3ccccc3oc2c1 (stereo not given)	-130*
O=C(CNC(=O)c1ccccc1F)N/N=C/c1ccc2c(c1)OCO2	-98*
O=C(CCC1CCCC1)Nc1ccc(C(=O)NCc2cccnc2)cc1	72
Cc1ccc(NCC(=O)c2ccc(C)cc2)cc1	-125*
COc1ccc(NCc2nnc(SCC(=O)Nc3cc(C)cc(C)c3)o2)cc1	-65*
Cc1nc(C(=O)NNC(=O)c2c(-c3c(Cl)cccc3Cl)noc2C)cs1	63
O=C(c1cccs1)N1CCC(c2ccccc2)C1 (stereo not given)	-140*
COc1ccc2c(c1)CC/C(=C/c1ccco1)C2=O	-160*
O=C(CSCc1ccccc1)Nc1ccc(F)c(F)c1	-136*
SMILES	aSyn UTR act
Cc1ccc(NC(=O)c2cccc(OC(F)F)c2)c(OC(F)F)c1	-71*
O=C(Nc1ccc2c(c1)OCO2)c1cccc(F)c1	-183*
CCCC1=[N+](CC(=O)c2ccccc2)CCn2c(C)ccc21	-74*
C/C(=N\NC(=O)c1ccc(Cl)cc1)c1cccnc1	-92*
O=C(CCc1ccccc1)Nc1cccnc1	-63*
O=C(Nc1ccccn1)c1ccc(Br)s1	-191*
Cc1ccc2nc(NC(=O)C3CC3C)sc2c1 (stereo not given)	-105*
CC1CCN(C(=O)c2cc(-c3ccccc3O)on2)CC1	-82*
C#CCNC(=O)/C=C/c1ccc(OC)cc1	-75*
Cc1cnc(C(=O)Nc2ccc(N3CCCCC3)cc2)cn1	-135*
CC(=O)c1c(C)[nH]c(C(=O)NCCc2ccccc2)c1C	-102*
Cc1oc(-c2ccc(Cl)cc2)nc1CS(=O)CC(=O)NCCCN1CCCC(C)C1 (stereo not given)	-91*
O=C1NC(=Nc2ccccc2)S/C1=C\c1cccs1	-92*
CCCCNC(=S)NNC(=O)c1csc(C)c1	-63*
O=C(Nc1ccccc1OC(=O)c1ccc(Cl)cc1)c1ccc(Cl)cc1	-343*
N/C(=N\OC(=O)/C=C/c1ccccc1)c1ccccc1	-243*
O=C(Nc1ccc(F)cc1)C1COc2ccccc2O1 (stereo not given)	-72*
COc1ccc(-c2cc(-c3ccccc3)n[nH]2)c(O)c1	-217*
O=C(O)c1ccc(N/N=C/c2ccc(-c3cc(Cl)ccc3Cl)o2)cc1	-156*
CC1CCC/C(=N/Nc2nc3ccccc3s2)C1 (stereo not given)	-134*
COc1ccc(S(=O)(=O)N2c3ccc(F)cc3CCC2C)cc1 (stereo not given)	112
CC(=O)Nc1nc(-c2ccc(Cl)cc2)nc(C)c1C(C)=O	-111*
Cc1ccc(OCc2cc(C(=O)N3CC4C[C@@H]5CC3C[C@H](C4)C5)no2)cc1C	-111*
Cn1cccc1-c1nc2ccc(NC(=O)c3cccs3)cc2[nH]1	-115*
CC(=O)c1ccc(Nc2ccc(-c3ccccc3C)nn2)cc1	-148*
SMILES	aSyn UTR act
CCOc1cccc(C(=O)NC(=S)Nc2ccc3c(c2)OCCO3)c1	-87*
Cn1c(N/N=C/c2c[nH]c3ccccc23)nc2ccccc21	-126*
CCCCCCCn1ccc(=N)cc1	56
O=[N+]([O-])c1cccnc1NCCNc1ncc(C(F)(F)F)cc1Cl	-178*
Cn1c(SCc2ccccc2)nnc1-c1ccc(O)cc1	-76*
COc1ccc(Nc2ccc3c(c2)=NC2(CCCCC2)[N+]=3[O-])cc1	-87*
Nc1c(-c2ccc(Cl)cc2)cnn1-c1cccc([N+](=O)[O-])c1	-134*
Cc1ccc(OCC(=O)Nc2ccc3c(c2)OCO3)c([N+](=O)[O-])n1	-111*
Cc1ccc(C2=CC(c3cccs3)n3nnnc3N2)cc1 (stereo not given)	-187*
COc1cccc(OCc2cc(C(=O)NC(C)c3cnn(C)c3C)no2)c1 (stereo not given)	-77*
CCc1ccc(C(=O)/C=C/c2cnn(C)c2C)s1	-117*
Nc1ccc2nc(-c3ccccn3)[nH]c2c1	-161*

Screening results as filed in PubChem BioAssay.
